# Screens as filed in PubChem.
# Only some compounds are listed: those with a hit (about 1.1% of all), similar ones and a draw of the others.
# HTR5A ag – activates human HTR5A in OPRM1-OPRD1 agonist counter-screen. HTR5A agonist assay, luminescence, cell-based. activation, % at 9.3 µM. 340,000 compounds, 0.61% hits; in the data active means activation mostly above about 9.5%, no sharp cut-off; inactive means mostly below about 7.6%;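 further: 0% = cells with vehicle only and 100% = reference agonist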
# MOR-DOR ag-1 – OPRM1-OPRD1 heterodimerization agonism | P35372+P41143 | cells, luminescence | activation, % at 9.3 µM | 340,000 compounds, 0.3% hits;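 further: 0% = vehicle-treated cells and 100% = reference agonist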
# Target sequence (P35372 whole entry, looked up): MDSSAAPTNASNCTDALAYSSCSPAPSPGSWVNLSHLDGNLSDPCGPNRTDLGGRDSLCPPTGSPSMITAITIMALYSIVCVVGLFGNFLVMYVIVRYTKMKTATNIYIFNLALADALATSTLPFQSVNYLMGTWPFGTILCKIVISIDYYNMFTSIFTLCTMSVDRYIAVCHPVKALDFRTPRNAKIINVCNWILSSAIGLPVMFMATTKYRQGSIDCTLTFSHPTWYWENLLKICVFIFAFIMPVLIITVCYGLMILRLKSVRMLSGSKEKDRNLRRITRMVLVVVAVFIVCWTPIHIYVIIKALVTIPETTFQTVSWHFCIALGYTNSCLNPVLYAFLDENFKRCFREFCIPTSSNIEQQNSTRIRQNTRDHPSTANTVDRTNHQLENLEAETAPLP
# Target sequence (P41143 whole entry, looked up): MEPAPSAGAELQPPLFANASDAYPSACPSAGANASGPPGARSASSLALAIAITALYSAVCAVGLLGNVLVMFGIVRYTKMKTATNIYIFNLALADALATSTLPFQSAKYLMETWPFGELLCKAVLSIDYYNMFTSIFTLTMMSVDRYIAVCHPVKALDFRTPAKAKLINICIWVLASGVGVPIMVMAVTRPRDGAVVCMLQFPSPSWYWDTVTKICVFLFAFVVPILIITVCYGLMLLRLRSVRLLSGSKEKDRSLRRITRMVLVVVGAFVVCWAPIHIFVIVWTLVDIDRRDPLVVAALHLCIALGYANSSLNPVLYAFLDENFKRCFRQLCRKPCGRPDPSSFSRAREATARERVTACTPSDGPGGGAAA
# OPRM1-OPRD1 inv – inverse agonist of human OPRM1-OPRD1 heterodimerization; cell-based MOR-DOR heterodimer luminescence, inverse agonism; inhibition, % at 9.3 µM; 340,000 compounds, 0.21% hits; in the data active means inhibition above about 22%, passing the limit was not always enough;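 further: 0% = cells with DMSO and 100% = wells without cells with DMSO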
# Bfl-1 A1 inh – inhibitors of the anti-apoptotic protein A1, read as caspase activation; MEF A1-2A-BIM cells, Caspase-Glo 3/7 luminescence, 3 h; percent of clofoctol response, vehicle zero; caspase activation, % (no concentration beside the values); 330,000 compounds, 0.066% hits; AID 2462;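 active means over half of replicate activation scores above 10%, or exactly half above 10 with the replicate mean above 10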
# HTR5A inv ctr – HTR5A inverse agonism, opioid heterodimer counter-screen; P47898; HTR5A cell line, luminescence; inhibition, % at 9.3 µM; 340,000 compounds, 0.083% hits; AID 504634; in the data active means inhibition mostly above about 23%, no sharp cut-off; inactive means mostly below about 18%;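 further: 0% = cells with DMSO and 100% = no-cell wells with DMSO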
# MOR-DOR ag-2 – promotes OPRM1-OPRD1 heterodimerization in HTR5A counter-screen; 800 compounds, 13% hits; U2OS counter-screen cells, complementation luminescence, 3 h; activation, % at 9.3 µM; shares compounds with HTR5A ag
# HTR5A ag conf – HTR5A (human) agonism, confirmation. shares compounds with HTR5A ag. HTR5A agonist cell assay, luminescence. activation, % at 9.3 µM. 800 compounds, 17% hits; in the data active means activation above about 17%;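 further: 0% = cells with vehicle only and 100% = full reference agonist response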
# * marks the source's active call; other numbers are inactive results; nt = no result shown. Unless noted, no stated cut-off is given here; in the data, active means activation above about 18%; inactive means the rest.
SMILES,HTR5A ag,MOR-DOR ag-1,OPRM1-OPRD1 inv,Bfl-1 A1 inh,HTR5A inv ctr,MOR-DOR ag-2,HTR5A ag conf
Oc1cccc2ccc(Nc3ccccn3)nc12,16*,0,-3,0,22,-3,9
Cc1cc(OC(=O)c2ccccc2Cl)cc(=O)n1C,16*,2,-7,1,-3,123*,-4
Cc1noc(C)c1CSCC(=O)Nc1cc(C(F)(F)F)ccc1N1CCOCC1,-7,-2,10,-1,18,nt,nt
OC(CN1CCN(c2cccc(Cl)c2)CC1)c1ccc(F)cc1 (centres undefined),19*,7,-32,0,-72,7,27*
Cc1cc(NC(=O)CSc2nc(-c3ccc(Cl)cc3)cs2)no1,20*,6,-31,1,-53,2,6
CCn1c(C)nc2cc(C(=O)N/N=C/c3ccc(OC)cc3)ccc21,nt,nt,nt,0,nt,nt,nt
CC(=O)Nc1ccc(S(=O)(=O)NCCc2c[nH]c3ccc(C)cc23)cc1,27*,0,1,1,-100,60*,2
COc1cc2cnc(-c3ccsc3)cc2cc1OC,22*,-3,18,-2,-64,1,2
O=C(Cc1ccc(Cl)cc1)NN1C(=O)c2ccccc2C1=O,2,0,0,1,-4,nt,nt
CC1(C)CC(n2c(NCCO)nc3c(c2=O)C2(CCCC2)Cc2ccccc2-3)CCO1 (centres undefined),23*,4,-26,-1,-60,1,0
COc1ccc(OCc2n(CC(=O)OC3CC(C)CCC3C(C)C)c3ccccc3[n+]2C)cc1 (centres undefined),21*,3,-17,1,-58,4,7
O=C1CC(c2cccc(Cl)c2)Cc2nc(N3CCN(c4ccccc4)CC3)ncc21 (centres undefined),17*,-2,7,-1,-42,2,2
CCCS(=O)(=O)C(=C(Nc1ccccc1)Nc1ccccc1)S(=O)(=O)CCC,3,3,-18,0,-7,nt,nt
C=CCN(c1ccccc1)S(=O)(=O)c1cccc(C(=O)N2CCCC2)c1,15*,0,2,0,-41,47*,3
CCCCN(C)C(=O)c1cc2cc3ccc(OC)cc3nc2s1,21*,1,-3,-7,-90,0,-14
CC(=O)c1ccc(OCCCOc2cccc3cccnc23)cc1,1,-2,11,1,-4,nt,nt
CC(NC(=O)c1cn(C)c2ccc(S(=O)(=O)N3CCCC3)cc2c1=O)c1ccccc1 (centres undefined),-2,-3,17,1,13,nt,nt
Oc1ccc(CNc2ccccc2)c2cccnc12,3,2,-9,0,-16,nt,nt
COc1cccc(C2N(Cc3ccccc3)C(=O)C2(F)F)c1OC (centres undefined),16*,1,-3,0,-46,2,-5
CCn1c(=NC(=O)c2ccco2)sc2cccc(F)c21,20*,2,-9,-1,-62,3,-1
O=C(CCC(=O)OCC(=O)c1ccc(Br)cc1)NC1CCCCC1,2,-3,17,0,-11,nt,nt
Oc1ccc(CNc2ccc(F)cc2)c2cccnc12,23*,16,-99,0,-63,6,4
COc1ccc(NS(=O)(=O)NC(=O)c2cn(C)c3ccccc23)cc1,3,-1,7,2,-1,nt,nt
CNC(=O)c1cc(C(=O)c2ccccc2Br)c[nH]1,-3,-3,16,0,10,nt,nt
CC(C)Oc1ccc(C2CNC(=O)C2)cc1 (centres undefined),23*,1,-6,1,-60,1,65*
SMILES,HTR5A ag,MOR-DOR ag-1,OPRM1-OPRD1 inv,Bfl-1 A1 inh,HTR5A inv ctr,MOR-DOR ag-2,HTR5A ag conf
Cc1cc(C(=O)COC(=O)C2=COCCO2)c(C)n1-c1cccc(F)c1,16*,0,0,0,9,1,13
Cc1nc(Nc2ccc(Cl)cc2)c(C#N)c(=O)[nH]1,16*,-2,12,0,-43,0,2
CCC(C)c1ccc(O)c(NC(=O)c2cccnc2)c1 (centres undefined),1,0,3,0,-23,nt,nt
Cc1cc(-c2ccccc2)nc(N/N=C/c2ccc(O)cc2)n1,3,0,-2,nt,-19,nt,nt
OCC#CCSc1nnc(-c2ccncc2)o1,16*,-5,20,0,-43,20*,2
CCSc1nnc2c(n1)OC(C)(C)Nc1ccccc1-2,10,0,0,1,-10,nt,nt
O=C(Cc1ccc(Br)cc1)NCCc1ccc(Cl)cc1Cl,16*,2,-9,1,4,-5,-4
COc1ccc(CNC(=O)c2ccc3nccnc3c2)cc1,19*,-2,10,0,-49,1,-1
COc1cc(C(=O)OCC(=O)c2ccc(S(=O)(=O)N3CCCCC3)cc2)cc(OC)c1OC,-3,-8,31,0,1,nt,nt
COc1ccccc1NS(=O)(=O)c1cccc(C(=O)NCC(c2ccccc2OC)N2CCCC2)c1 (centres undefined),10,-1,5,-1,9,nt,nt
O=C1OCCC1Sc1nnc(-c2cccs2)n1Cc1ccccc1 (centres undefined),15*,8,-44,-1,-3,-3,-2
CCOC(=O)C1(Cc2cccc(OC)c2)CCCN(Cc2c(C)nn(C(C)C)c2C)C1 (centres undefined),-7,1,-3,0,7,nt,nt
O=C(C1CCN(S(=O)(=O)c2ccc3c(c2)OCCO3)CC1)N1CCc2ccccc21,33*,0,1,0,-86,1,23*
CC1CC(C)(C)NC(=S)N1CCC(=O)N1CCc2ccccc2C1 (centres undefined),15*,2,-7,0,-33,2,-2
COc1cccc(-n2nc(C(N)=O)c(O)cc2=O)c1,2,-2,14,0,-5,nt,nt
O=C(CCCn1c(SCC(=O)c2ccc(Cl)cc2)nc2ccccc2c1=O)NCc1ccco1,0,-2,8,1,5,nt,nt
COc1cc2c(cc1NC(=O)CN1CCN(S(=O)(=O)c3ccc(C)cc3)CC1)oc1ccccc12,15*,2,-10,0,-32,218*,2
O=C1NC(=O)C2(CCCCCCCCCCC2)N1,3,-1,3,-1,-8,nt,nt
COc1ccccc1Oc1ccc2c(c1)C(=O)N(CC1CCCO1)C2=O (centres undefined),1,-2,9,-1,16,nt,nt
Cc1ccc(/C(O)=C2/C(=O)C(=O)N(CCN3CCOCC3)C2c2ccccn2)cc1 (centres undefined),-1,-1,8,-2,-7,nt,nt
O=C(CSc1nnc(CNC(=O)c2ccc(F)cc2)o1)Nc1nccs1,7,0,1,0,-9,nt,nt
CCOC(=O)c1c(C)[nH]c(C(=O)CSc2ccc(Cl)cc2)c1C,15*,2,-13,2,-30,4,9
CC(C)c1ccc(-c2nnn(CCC#N)n2)cc1,0,-3,16,-1,-1,nt,nt
